Bioassay records (PubChem BioAssay)
The full list was thinned out, with hits kept by preference.
U2OS ROS induce – raises reactive oxygen species in U2OS cancer cells; actives 2% (n = 46,000); ROS induction (% of piperlongumine), % at 10 µM; AID 624156; U2OS ROS induction, H2DCF-DA fluorescence; in the data active = ROS induction above about 79%, passing the limit was not always enough;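 also: 0% = DMSO vehicle median and 100% = reference compound median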
Active calls of the source: *.

SMILES | U2OS ROS induce
O=C(CCN1C(=O)/C(=C/c2ccc(Cl)cc2)SC1=S)Nc1ccccc1 | 10
Cc1cc(N2CCCC2)n2c(nc3ccccc32)c1C#N | 14
C=CCNC(=O)[C@H]1[C@@H]2C(=O)O[C@@H](c3ccccc3)[C@@H](c3ccccc3)N2[C@@H](c2ccccc2OCCO)[C@]12C(=O)Nc1ccc(C#CCC(C(=O)OC)C(=O)OC)cc12 | 185*
Cn1c(=O)c(Nc2ccccc2)c2c3c(cccc31)C(=O)c1ccccc1-2 | 51
Cc1ccc(O)c(C2=Nc3ccccc3N=C(C(F)(F)F)C2)c1 | 12
COc1cc(CO)ccc1OCC(=O)Nc1ccccc1F | -2
O=C1CC(C(=O)Nc2ccccc2)N=C(Nc2nc3ccccc3s2)N1 (configuration not stated) | -12
CCc1ccc2[nH]c(C(=O)NCc3ccccc3)cc2c1 | -6
C=CCN1C(=O)/C(=C/c2cn(C(C)CC)c3ccccc23)C(=O)NC1=S (configuration not stated) | 65
CC(NC(=O)Cn1cccc1C(=O)c1ccccc1)C12CC3CC(CC(C3)C1)C2 (configuration not stated) | 1
CCN(CC)C(=O)Cc1noc2ccccc12 | -18
Cc1ccccc1/C=N/n1c(C)cc(C)c(C#N)c1=O | 0
O=C(N1CCOCC1)[C@]1(CCS(=O)(=O)c2ccccc2)N=C(c2ccc(OCCCO)cc2)O[C@@H]1c1ccccc1 | 56
CC(C)COC(=O)C(C)Oc1ccc2c3c(c(=O)oc2c1)CCC3 (configuration not stated) | 122*
O=C(NCCCc1nc2ccccc2n1CCCOc1ccccc1)c1ccco1 | -1
CC(C)CCNC(=O)c1ccc(N2CCCC2=O)cc1 | -4
Cc1ccc(S(=O)(=O)N(C)C[C@@H]2OCCCC[C@@H](C)Oc3ccc(NC(=O)NC4CCCCC4)cc3C(=O)N([C@H](C)CO)C[C@@H]2C)cc1 | 18
COc1ccc(-c2nc(CNS(=O)(=O)N(C)C)cs2)cc1 | 1
O=C(CC(c1ccccc1)c1ccccc1)NCCN1CCOCC1 | -15
NC(=O)CSc1ccc(-c2ccncc2)nn1 | -12
COC(=O)c1cc(S(=O)(=O)NCCc2ccccc2)cn1C | 0
C=CCn1cnc2c(cnn2-c2ccc(F)cc2)c1=O | 4
CC(C)OC(=O)CCN1C(=O)/C(=C/c2ccccc2)SC1=S | 36
Cc1ccc(CSc2nnc(-n3c(=O)c(C#N)cc4c(=O)n5ccccc5nc43)s2)cc1 | 189*
CCOc1ccc(-c2c(C#N)c(N)nc(SCC(=O)c3ccc(Cl)cc3)c2C#N)cc1 | 2
SMILES | U2OS ROS induce
C[C@H](CO)N1C[C@H](C)[C@@H](CN(C)C(=O)Nc2ccc(C(F)(F)F)cc2)Oc2ccc(NC(=O)Nc3ccc4c(c3)OCO4)cc2C1=O | 35
CS(=O)(=O)Nc1ccc(S(=O)(=O)NCC2CCCO2)cc1 (configuration not stated) | 96*
C=CCN(C(=O)CSc1nc2c(sc3ccccc32)c(=O)n1Cc1cccnc1)c1ccccc1 | 154*
CC(=O)N1CCOc2cc(S(=O)(=O)N(C)Cc3ccccc3)ccc21 | -8
Cc1ccccc1C(=O)NCCC(C)C | 3
C[C@@H]1CN([C@H](C)CO)C(=O)c2cc(NC(=O)Nc3ccc(C(F)(F)F)cc3)ccc2O[C@H]1CN(C)C(=O)Nc1ccc2c(c1)OCO2 | -9
CC(C)(C)Nc1nc(Cl)nc(N(C#N)CN2C(=O)c3ccccc3S2(=O)=O)n1 | 94*
C=CCNC(=O)[C@@H]1[C@H]2C(=O)O[C@H](c3ccccc3)[C@H](c3ccccc3)N2[C@H](c2ccccc2OCCO)[C@@]12C(=O)N(C(=O)OCCOC)c1ccc(C#CC3=CCCCC3)cc12 | 58
COc1ccccc1N(CC(O)CN1CCOCC1)S(=O)(=O)c1ccc(C)cc1 (configuration not stated) | -7
C=CCN1C(=O)[C@]2(O[C@H](CCO)[C@@H]([Si](C)(C)c3ccc(OC)cc3)[C@@H]2C)c2cc(N3CCOC3=O)ccc21 | 20
C[C@H](CO)N1C[C@H](C)[C@H](CN(C)Cc2ccc(C(=O)O)cc2)Oc2c(NC(=O)c3ccc(-c4nccs4)cc3)cccc2C1=O | -6
COc1ccc2c(c1)OC/C(=C\c1ccc(OC)c(O)c1)C2=O | 70
C[C@@H]1CN([C@H](C)CO)C(=O)Cc2cc(NS(=O)(=O)c3cn(C)cn3)ccc2O[C@@H]1CN(C)S(=O)(=O)c1cn(C)cn1 | -10
COC(=O)c1ccc(NC(C)=O)cc1 | -1
O=S(=O)(c1ccc(-c2csc(Nc3ccc(Br)cc3)n2)cc1)N1CCCCC1 | -2
O=C(O)c1cc(Sc2ccccc2)nc2ccccc12 | 8
COc1ccccc1N1CCN(S(=O)(=O)c2ccc3[nH]cc(C(=O)O)c(=O)c3c2)CC1 | -9
Cc1ccc(S(=O)(=O)Nc2ccc3c(c2)C(=O)N([C@H](C)CO)C[C@H](C)[C@@H](CN(C)CC2CCCCC2)OCCCC[C@@H](C)O3)cc1 | 12
CNS(=O)(=O)c1ccc2oc3ccc(S(=O)(=O)NC)cc3c2c1 | -6
C[C@@H]1CCCCO[C@H](CN(C)C(=O)Nc2cccc3ccccc23)[C@@H](C)CN([C@H](C)CO)C(=O)c2cc(NC(=O)C3CCCCC3)ccc2O1 | 22
CSc1ncc(Cl)c(C(=O)Nc2nnc(SCc3ccc(F)cc3)s2)n1 | 0
Cc1ccc(Nc2nnc(-c3ccc(C)c(S(=O)(=O)NCC4CCCO4)c3)c3ccccc23)cc1 (configuration not stated) | 216*
O=c1nc(NCCO)ccn1-c1nc(-c2ccccc2)sc1-c1ccccc1 | -4
COCCOC(=O)N1C(=O)[C@@]2(c3cc(C#Cc4ccc(OC)cc4)ccc31)[C@H](c1ccccc1OCCO)N1[C@H](c3ccccc3)[C@H](c3ccccc3)OC(=O)[C@H]1[C@@H]2C(=O)N1CCc2cc(OC)c(OC)cc2C1 | 112*
O=C(CC1CCC1)Nc1ccc(Oc2ccccc2)cc1 | -6
SMILES | U2OS ROS induce
CCC(Sc1nnc(C)n2c1cc1oc(C)cc12)C(=O)Nc1cccc(OC)c1 (configuration not stated) | 96*
CC(C)(C)c1csc(-c2ccc(OC(F)(F)F)cc2)n1 | -13
O=c1c2nnn(Cc3ccc(F)cc3)c2ncn1Cc1ccc(F)cc1 | -4
C[C@@H]1CN([C@@H](C)CO)C(=O)c2cc(NC(=O)CCCCCC(=O)Nc3ccccc3N)ccc2O[C@@H]1CN(C)Cc1ccc2c(c1)OCO2 | -7
C=CCNC(=O)[C@H]1[C@@H]2C(=O)O[C@@H](c3ccccc3)[C@@H](c3ccccc3)N2[C@@H](c2ccc(OCCO)cc2)[C@]12C(=O)Nc1ccc(C#Cc3ccc(OC)cc3)cc12 | 14
O=C(CSc1nnnn1-c1ccccc1)Nc1cc(Cl)ccc1C(=O)O | 154*
C[C@H]1CN([C@@H](C)CO)C(=O)Cc2cc(NS(=O)(=O)c3ccccc3)ccc2O[C@@H]1CN(C)S(=O)(=O)c1ccc(Cl)cc1 | 19
CCOC(=O)c1c(CC(C)C)csc1NC(=O)c1ccccc1OC(C)=O | 7
COc1ccc(CN2C(=O)c3cccc4cccc(c34)C2=O)cc1S(=O)(=O)N1CCCCCC1 | 34
CCn1c(=O)c(=O)n(CC)c2cc(S(=O)(=O)NCc3cccs3)ccc21 | -10
COC(=O)C(CC#Cc1ccc2c(c1)[C@]1(C(=O)N2)[C@H](c2ccccc2OCCO)N2[C@H](c3ccccc3)[C@H](c3ccccc3)OC(=O)[C@H]2[C@@H]1C(=O)NC[C@H](O)c1ccccc1)C(=O)OC | 205*
CCOC(=O)CC(N)c1cccc(O)c1 (configuration not stated) | -4
COc1ccc(CN(C)C[C@@H]2Oc3ccc(NS(=O)(=O)c4cn(C)cn4)cc3CC(=O)N([C@H](C)CO)C[C@H]2C)cc1 | 95*
CC(C(=O)NCc1cccs1)n1ncn2cccc2c1=O (configuration not stated) | -3
C=C1C(=O)O[C@H]2[C@H]1[C@@H](OC(=O)/C(C)=C\C)C(OC(C)=O)/C(C(=O)OC)=C\CC[C@@]1(C)O[C@H]21 (some centres not stated) | 98*
